In the supplement of paper PMC12350171:
Counter-ions that a name gives are not always drawn. A number with no mark means an inactive call.

Experiments:
Conditions in all cases: 20 µM
[1] = tested on: Salmonella enterica typhimurium; test: growth AUC normalised to DMSO control (fraction of control); higher = less growth inhibition, active = hit call of the paper
Summary of the method: (§1)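 After two anaerobic passages, pathogens were added at a starting OD578 of 0.01 to pre-reduced mGAM plates holding compound at 20 μM with 1% DMSO; hemin and NAD were supplemented for Haemophilus parainfluenzae. Sealed with breathable membranes, plates were read at OD578 hourly for 24 h, in three biological replicates. The trapezoidal rule, applied up to the exponential-to-stationary transition, gave the growth-curve AUC, which was normalised to DMSO controls on the same plate.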

Shigella flexneri = test: as above
Summary of the method: as §1

Vibrio cholerae = test: as above
Summary of the method: as §1

[2] = tested on: Yersinia pseudotuberculosis; test: as above
Summary of the method: as §1

P. vulgatus RND KO = test: growth AUC normalised to DMSO control (median) (fraction of control); higher = less growth inhibition, active = hit call of the paper
Summary of the method: (§2)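 After two overnight anaerobic passages, strains were inoculated at OD578 0.01 into mGAM in 96-well plates containing approved-drug library compounds at 20 μM and 1% DMSO. Growth was followed by reading OD578 hourly for 24 h within an anaerobic incubator. Area under the curve, taken by the trapezoidal rule up to the start of stationary phase, was normalised to same-plate vehicle wells, and the median of three biological replicates is listed.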

P. vulgatus WT = test: as above
Summary of the method: as §2

[3] = tested on: S. enterica typhimurium WT; test: as above
Summary of the method: as §2

[4] = tested on: S. enterica typhimurium tolC KO; test: as above
Summary of the method: as §2
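For growth AUC normalised to DMSO control (median) in this document: active when median AUC fell below 0.1.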

SMILES | growth AUC normalised to DMSO control [1] | growth AUC normalised to DMSO control (Shigella flexneri) | growth AUC normalised to DMSO control (Vibrio cholerae) | growth AUC normalised to DMSO control [2] | growth AUC normalised to DMSO control (P. vulgatus RND KO) | growth AUC normalised to DMSO control (P. vulgatus WT) | growth AUC normalised to DMSO control [3] | growth AUC normalised to DMSO control [4]
COc1cc(C)nc(-n2nc(C)cc2OC)n1 [Epirizole] | 0.997 | 1 | 0.981 | 0.992 | 0.979 | 0.999 | 1 | 1.01
CC[N+](CC)(CC)CCOc1cccc(OCC[N+](CC)(CC)CC)c1OCC[N+](CC)(CC)CC [Gallamine triethiodide] | 1 | 1.02 | 1.01 | 1.02 | 1.02 | 1.02 | 1.01 | 1.01
C#Cc1cccc(Nc2ncnc3cc(OCCOC)c(OCCOC)cc23)c1 [Erlotinib] | 1 | 1.03 | 1.02 | 0.995 | 0.967 | 0.989 | 0.997 | 0.938
CNC(=C[N+](=O)[O-])NCCSCc1ccc(CN(C)C)o1 [Ranitidine hydrochloride] | 1 | 1 | 1.01 | 1.01 | 1.01 | 0.985 | 1.02 | 1.01
Cc1cnc(NC(=O)C2=C(O)c3ccccc3S(=O)(=O)N2C)s1 [Meloxicam] | 1.01 | 0.953 | 0.837 (active) | 1 | 0.982 | 0.991 | 0.994 | 0.947
O=C(O)c1cc(=O)c2c(OCC(O)COc3cccc4oc(C(=O)O)cc(=O)c34)cccc2o1 [Cromolyn disodium salt] | 0.98 | 0.995 | 1 | 1 | 1.03 | 1.03 | 1.02 | 0.996
Nc1ccc(S(=O)(=O)c2ccc(N)cc2)cc1 [Dapsone] | 0.982 | 0.994 | 0.988 | 1 | 1.01 | 1 | 1 | 0.994
O=c1oc2ccccc2c(O)c1Cc1c(O)c2ccccc2oc1=O [Dicumarol] | 0.986 | 1 | 0.891 | 1 | 0.877 | 0.945 | 1 | 0.891
Clc1ccc(C(Cn2ccnc2)OCc2c(Cl)cccc2Cl)c(Cl)c1 (stereo not given) [Isoconazole] | 0.997 | 1.01 | 0.949 | 1.01 | 0.95 | 0.949 | 0.995 | 0.953
Nc1ccc(S(=O)(=O)Nc2nccs2)cc1 [Sulfathiazole] | 1.02 | 1 | 1.01 | 1.01 | 0.995 | 1.01 | 0.985 | 0.974
COc1cc(C(=O)NS(=O)(=O)c2ccccc2C)ccc1Cc1cn(C)c2ccc(NC(=O)OC3CCCC3)cc12 [Zafirlukast] | 0.961 | 0.982 | 0.966 | 0.988 | 0.84 | 0.891 | 1.01 | 0.962
CN(C)CCOc1ccc(/C(=C(/CCCl)c2ccccc2)c2ccccc2)cc1 [Toremifene] | 1.01 | 1.05 | 1.05 | 1.06 | 0.973 | 1.01 | 1.02 | 0.983
Clc1ccccc1C(c1ccccc1)(c1ccccc1)n1ccnc1 [Clotrimazole] | 0.992 | 1.02 | 0.932 | 0.985 | 0.952 | 0.954 | 0.995 | 0.829
CN1C2CCCC1CC(NC(=O)c1nn(C)c3ccccc13)C2 (stereo not given) [Granisetron] | 1 | 1.02 | 1.01 | 1 | 1 | 0.987 | 0.982 | 1
CCCCOc1ccc(CC(=O)NO)cc1 [Bufexamac] | 0.996 | 0.974 | 1.01 | 0.956 | 1.01 | 0.991 | 0.997 | 0.967
CCCCC(=O)O[C@H]1CC[C@H]2[C@@H]3CCc4cc(O)ccc4[C@H]3CC[C@]12C [Estradiol Valerate] | 1.05 | 1.05 | 1.08 | 1.01 | 1 | 1.07 | 0.998 | 1
O=C(CCCCC(=O)Nc1c(I)cc(I)c(C(=O)O)c1I)Nc1c(I)cc(I)c(C(=O)O)c1I [Iodipamide] | 0.986 | 0.998 | 0.995 | 1 | 1.01 | 1 | 0.999 | 1.01
CC(N)C12CC3CC(CC(C3)C1)C2 (stereo not given) [Rimantadine hydrochloride] | 0.99 | 0.987 | 0.985 | 0.869 | 0.978 | 0.983 | 0.996 | 0.989
COc1ccc([C@@H]2CC(=O)c3c(O)cc(O[C@@H]4O[C@H](CO[C@@H]5O[C@@H](C)[C@H](O)[C@@H](O)[C@H]5O)[C@@H](O)[C@H](O)[C@H]4O)cc3O2)cc1O [Hesperidin] | 1.03 | 1.04 | 1.07 | 1.01 | 1.03 | 1 | 1 | 1.01
Oc1ncnc2[nH]ncc12 [Allopurinol] | 0.996 | 1.03 | 1.02 | 1 | 1.03 | 1.04 | 0.999 | 0.99
COc1ccccc1OCC(O)COC(N)=O (stereo not given) [Methocarbamol] | 0.986 | 0.981 | 0.94 | 0.979 | 0.993 | 1.03 | 1 | 1
CCN[C@H]1C[C@H](C)S(=O)(=O)c2sc(S(N)(=O)=O)cc21 [Dorzolamide hydrochloride] | 1.02 | 1.04 | 1.04 | 1.03 | 1.05 | 1.05 | 1 | 1.01
OCCN(CCO)c1nc(N2CCCCC2)c2nc(N(CCO)CCO)nc(N3CCCCC3)c2n1 [Dipyridamole] | 1.01 | 1.01 | 1.01 | 1 | 1 | 0.997 | 1.02 | 0.956
c1cnc(N2CCN(Cc3ccc4c(c3)OCO4)CC2)nc1 [Piribedil] | 1 | 1.03 | 0.999 | 1.01 | 1.07 | 1.09 | 0.984 | 1
CCOc1ccccc1OC(c1ccccc1)C1CNCCO1 (stereo not given) [Reboxetine mesylate] | 0.991 | 0.986 | 1.01 | 0.995 | 1.01 | 1.01 | 1 | 0.988
CC(C)(CO)[C@@H](O)C(=O)NCCCO [(D)-Panthenol] | 0.999 | 1.02 | 0.998 | 0.99 | 0.995 | 0.979 | 1 | 1
Nc1nc(O)c2ncn(CCC(CO)CO)c2n1 [Penciclovir] | 1.01 | 1.01 | 1.06 | 1.02 | 1.02 | 1.03 | 1 | 0.997
O=C(CCCCCCC(=O)Nc1ccccc1)NO [Vorinostat] | 0.994 | 1.03 | 0.996 | 1.03 | 1.01 | 1.06 | 0.997 | 1
Nc1ccc(S(=O)(=O)Nc2ccnn2-c2ccccc2)cc1 [Sulfaphenazole] | 1 | 1.01 | 0.856 (active) | 1.01 | 0.989 | 0.961 | 0.998 | 0.981
CCn1cc(C(=O)O)c(=O)c2cc(F)c(N3CCNC(C)C3)c(F)c21 (stereo not given) [Lomefloxacin hydrochloride] | 0.00422 (active) | 0.0101 (active) | 0.0243 (active) | 0.0292 (active) | 0.035 (active) | 0.11 | 0.0147 (active) | 0.0041 (active)
